Data reported in ChEMBL document CHEMBL4513216, “Probing the Open Global Health Chemical Diversity Library for Multistage-Active Starting Points for Next-Generation Antimalarials” (ACS Infect Dis, 2020).
Among all 69,000 compounds or so, about 8,600 (12%) showed an effect of 50% or more. Many of the other results were omitted from the sample, so strong results are more common in it than they were.

system: Plasmodium berghei; assay: Screen against P. berghei liver stage (PbLuc), transformed with Luciferase, at 10uM; assay type: functional, HepG2; conditions: tested at 10 uM

Row | SMILES | INHIBITION [%]
1 | COc1ccccc1C(=O)N1CC(=O)N(CC2CC2)CC(O)C1 (stereo not given) | 34.3
2 | COc1ccc(-c2nnc(SC(C)C(N)=O)[nH]2)c(OC)c1 (stereo not given) | 18.3
3 | CCn1ccnc1CN1CCCN(C(=O)c2ccnn2C)CC1 | 16.45
4 | CCc1cc(NCCCN(C)C2CCCC2)ncn1 | -13.1
5 | CC(C)c1nc(C2CCCN(C(=O)c3cccc4c3OCO4)C2)no1 (stereo not given) | 42
6 | O=C(c1ccnnc1)N1C[C@H]2CCC[C@@]2(COCC2CCOCC2)C1 | 43.8
7 | COc1ccc2c(c1)NC(=O)C2OC(=O)CC(C)(C)C (stereo not given) | 44
8 | CN(C)CCN1CCOCC12CCN(C(=O)C1CC1)CC2 | 6.55
9 | COCC1CN(Cc2ccc(F)cc2)Cc2nn(C)cc21 (stereo not given) | 8.93
10 | CN(Cc1ccc(-n2cccn2)cc1)c1cc(N)nc(N)n1 | 82.2
11 | Cc1ccc(CN2CCN(c3nc4c(s3)c(C)nn4C)C(C)C2=O)cc1 (stereo not given) | 78
12 | Cc1cc(NC(C)c2csc(C)n2)n2nc(C)c(C)c2n1 (stereo not given) | 25.4
13 | Cc1csc(N2CCN(C(=O)C(C(C)C)n3cncn3)CC2)n1 (stereo not given) | 17.4
14 | Cc1ncsc1C(=O)NCCN1CCCCCC1=O | 25.4
15 | Cc1noc(C)c1CC(=O)N1CCC(Nc2cccnn2)CC1 | 17.883
16 | CC(C)C1SCC(=O)Nc2c1cnn2-c1ccc(F)cc1 (stereo not given) | 8.99
17 | CC(C)c1nc(CN(C)C2CCN(CCNS(C)(=O)=O)C2)no1 (stereo not given) | 53.3
18 | Cc1cccc(NC2CCN(C(=O)Nc3ccc(F)cc3C)CC2)n1 | -0.113
19 | Cn1cc(C(=O)N2CCN(c3ncccn3)CC2)ccc1=O | 28.8
20 | O=C1CCCC2=C1C(c1ccco1)C1C(=O)NN=C1N2 (stereo not given) | 36.3
21 | CC(C)(C)C(=O)N1CCC(c2noc(C3CCC(=O)N3)n2)CC1 (stereo not given) | -17.9
22 | COCCN1CCC2(CCN(c3ncccn3)CC2)C1=O | 34.6
23 | CC(C)N1C(=O)C[C@H]2[C@@H]1CCN2C(=O)c1ccco1 | 53.9
24 | O=C(N[C@@H]1CN(c2ncccn2)C[C@@H]2CCCO[C@@H]21)c1cccnc1 | 4.61
25 | Cc1cnn(CC(C)NCc2ccc(S(C)(=O)=O)cc2)c1 (stereo not given) | 56.3
26 | Cn1cc(CC2CCN(C(=O)NCc3csc(C4CC4)n3)C2)cn1 (stereo not given) | 11.8
27 | CN(C)C(=O)COC1COC2(CCN(c3cccc(F)c3)CC2)C1 (stereo not given) | 42.7

Row | SMILES | INHIBITION [%]
28 | COC(=O)CCc1c(C)nc2cc(O)nn2c1C | 53.5
29 | CN1CCN(CCCNC(=O)CCc2nc3cc(Br)cnc3[nH]2)CC1 | 38.9
30 | O=C([C@H]1CN(Cc2cccnc2)C[C@H]2OCC[C@@H]12)N1CCCO1 | 26.5
31 | O=C1CC(c2cccc(Cl)c2)c2snc(C(=O)O)c2N1 (stereo not given) | 55.7
32 | Fc1ccc(CN2C[C@@H]3OCCN(CC4CCCO4)[C@@H]3C2)cc1 (stereo not given in full) | 68.4
33 | Cn1ccc2cc(CC3COCCN(C(=O)c4ccccn4)C3)ccc21 (stereo not given) | 20.055
34 | Cc1cc(C)n(CC(=O)NC(Cc2ccsc2)c2ccccn2)c(=O)n1 (stereo not given) | 54
35 | Cc1cc(-c2cnn(CCNC(=O)c3snnc3C)c2C2CC2)on1 | 21.9
36 | Cn1ccnc1CN1CCN2C[C@H](Oc3cncnc3)C[C@H]2C1 | -10.3
37 | Cc1cc(N2CCN(C(=O)c3cnn(C(C)C)c3)CC2)nc(N)n1 | -2.73
38 | COc1ccc(C2CCN(Cc3cscn3)CC2)cc1 | 37.7
39 | O=C(CN1CCOC(CNc2cccnn2)C1)NCc1cccs1 (stereo not given) | 36.55
40 | c1ccc(CN2CC[C@@H]3O[C@H](COCc4ccncc4)CC[C@@H]32)nc1 | 14.8
41 | COCCN(Cc1ccccn1)C(=O)CC1OCCc2sccc21 (stereo not given) | 35
42 | COCCCNC(=O)CN(C)C(=O)c1cc(Cl)ccc1O | -15.8
43 | CC(C)c1cc(CN(C)C(=O)CN2CCC(C(N)=O)CC2)no1 | 12.7
44 | CN1CCN(C(=O)N2CCC3(CCCN(C4CCOCC4)C3=O)C2)CC1 (stereo not given) | -1.15
45 | O=C(CC1CCC2(CC1)CCN(Cc1nccs1)CC2)N1CC=CC1 | 35.2
46 | Cn1cc(CN2CCC3(CCCCN3S(C)(=O)=O)CC2)cn1 | 27.6
47 | CCc1nc(N2CCC3(CC2)CC(=O)N(Cc2ccc(Cl)cc2)C3)no1 | -88.1
48 | Cc1ccc(CN2C[C@@H]3[C@@H](C(=O)NCC4CC4)CCS(=O)(=O)[C@@H]3C2)cc1 | -21.1
49 | CSCC(CCO)Nc1nc(C(F)F)nc2ccccc12 (stereo not given) | -49
50 | Cc1cc(C)nc(NC2CCCN(CCCc3ccccc3)C2)n1 (stereo not given) | 31.1
51 | CN1CCC(c2cccc(Cc3ccc(C(F)(F)F)cc3)n2)CC1 | 85.7
52 | CCNC(=O)C(C)NC(=O)Nc1ccccc1SCC (stereo not given) | 5.17
53 | CCC(=O)NCC(=O)Nc1c(C)cnn1Cc1cc(F)ccc1F | 44.2
54 | CS(=O)(=O)N1CC(c2n[nH]c3ncccc23)C1 | 70.1

Row | SMILES | INHIBITION [%]
55 | Cc1nccc(N[C@H]2CN(C(=O)C3(C#N)CCOCC3)C[C@@H]2C(C)C)n1 | -5.1
56 | Cc1ccc(CN2CCc3ncnc(-c4ccncc4)c3CC2)o1 | -4.32
57 | Cc1ccc2[nH]c(CN(C)Cc3n[nH]c4c3CCC4)nc2c1 | -30.5
58 | CN(C)S(=O)(=O)N1C[C@@H](OCc2ccccn2)[C@H]2OCCC[C@H]21 | 56.1
59 | CC(Cc1c(F)cccc1F)NC(=O)Nc1cnn(CC(N)=O)c1 (stereo not given) | 31.1
60 | Cc1c(C(=O)NS(=O)(=O)c2ccsc2)cnn1CC(C)C | 53.8
61 | Fc1cnc(N2CCOCC3(CCCN(c4nncs4)C3)C2)nc1 (stereo not given) | 41.5
62 | COCCN1Cc2ccccc2C2(CCN(S(C)(=O)=O)CC2)C1 | -21.1
63 | COc1ccc(NC(=O)CCn2nc(-c3cccs3)oc2=O)cc1OC | -22.9
64 | CNS(=O)(=O)CC(=O)NCc1cc2c(s1)CCCCC2 | 28.9
65 | CCOc1ccnc(N2CCCN(c3nc(CC)ns3)CC2)n1 | -12.5
66 | CCC1(CC)CC(=O)N(CC(O)c2cccc(Br)c2)C1=O (stereo not given) | -8
67 | Cc1nc(CN(C)C(=O)C2CCC(=O)N(CCN(C)C)C2)cs1 (stereo not given) | 20.8
68 | CCNC(=O)C1CCCN(c2ccc(C#N)cc2C(F)(F)F)C1 (stereo not given) | 26.3
69 | CC(C)(C)NC(=O)N1CCC(Oc2ccc(C(F)(F)F)cn2)CC1 | 86.3
70 | COc1cccc(COCC(=O)N2CCCCCC2)c1 | -51.075
71 | NC(=O)N1CCC2(CCN(Cc3ccccn3)C2=O)C1 (stereo not given) | 24.5
72 | CN(C)C(=O)N1CCC2(CC1)CCN(c1ncccn1)C2 | -26.1
73 | CCc1ccc(C(=O)N2CCCC2c2c(C)nn(C)c2OC)o1 (stereo not given) | -11.2
74 | Cc1[nH]ccc1C(=O)NCc1ncoc1C | -17.3
75 | CCN(CC)C(=O)[C@@H]1C[C@@H](NC(=O)c2ccn(C(C)(C)C)c2)CN1C | 51.3
76 | Cc1cccc(C(=O)N2CCC3(CC(C(=O)N(C)C(C)C)=NO3)C2)c1 (stereo not given) | 6.72
77 | CN(C)C(=O)CCNC(=O)NCc1ccc(Br)cc1Cl | 47.6
78 | CSCc1nc(CCNC(=O)C(N)c2c(C)n[nH]c2C)cs1 (stereo not given) | 21.2
79 | CCOC(=O)C1CCN(c2cc(C(=O)N3CCCCC3)nc(C)n2)CC1 | 9.52
80 | Cc1nc(NC(=O)c2ccc(-n3ncc(C#N)c3N)cc2)sc1C | 50.3
81 | CC(C)n1c(=O)c2ccccc2n(CCCN(C)C)c1=O | 28.7

Row | SMILES | INHIBITION [%]
82 | Fc1ccc(CNCc2nnc3n2CC(C(F)(F)F)CC3)c(F)c1 (stereo not given) | 63
83 | Nc1nc(N)c2c(n1)OC1(CCN(C(=O)CC3CCCNC3)CC1)C2 (stereo not given) | 27.1
84 | CC(=O)N1CCCN(C(=O)c2ccc(Sc3ccccn3)cc2)CC1 | -0.217
85 | COc1ccc(C2CC(=O)Oc3cc(C)[nH]c(=O)c32)c(OC)c1 (stereo not given) | 45.7
86 | CCc1n[nH]c(C2CN(C(=O)c3ccc4c(c3)COC4)CCO2)n1 (stereo not given) | -59.4
87 | COc1ccc(CNCc2ccc(N3CCCCC3)nc2)cc1OC | 52.7
88 | CC(C)c1cc(N[C@H](C(N)=O)C(C)C)n2nccc2n1 | 55.2
89 | O=C(NCCN1CCCCC1=O)C1CCC(=O)N(C2CCCC2)C1 (stereo not given) | 55.6
90 | c1cnnc(N2CCCC(NCc3cn4ccccc4n3)C2)c1 (stereo not given) | 27.9
91 | Cc1noc(C(C)C)c1C(=O)NCc1ccc(N(C)C)c(F)c1 | 29.2
92 | COCCN1CCCC(C)(c2cc(O)[nH]n2)C1 (stereo not given) | -3.02
93 | CCn1cc(NC(=O)NCC(C)N2CCCC2)cn1 (stereo not given) | 31.8
94 | CC(=O)N1CCC(C(=O)c2cc(C)cnc2N)CC1 | 39.2
95 | CCc1ncc(CN2CCC(CCc3ccccc3)CC2)cn1 | 37.8
96 | Cc1cc(CN2C[C@@H]3COC[C@]3(CNC(=O)c3ccco3)C2)no1 | 20.6
97 | Clc1ccc(-c2nnc(CNCCn3cccn3)o2)c(Cl)c1 | -38.2
98 | Cc1nc(CN2CCCC(NCCOc3cccc(C#N)c3)C2)no1 (stereo not given) | 0.914
99 | CCCc1nc(N2CCC(C)CC2)c2c(n1)c(C)nn2CC | 12.3
100 | Cc1cnc(Nc2cccc(C3CCCN3Cc3cn(C)nc3C)n2)s1 (stereo not given) | 64.5
101 | CCc1[nH]c2ccc(CNC(=O)Cc3c(C)nc(N)nc3C)cc2c1C | 43.9
102 | CSCc1noc(CNC(=O)[C@H]2CNC[C@@H](C(=O)N3CCCC3)C2)n1 | 38.5
103 | COCC1COCCC12CCN(C(=O)Cc1ccc(F)cc1)CC2 (stereo not given) | 0.542
104 | Cn1ccc(C(=O)NCc2ccc(CN3CCCCC3)cc2)cc1=O | -19.9
105 | Cc1nn(C)c(C)c1C1CCCN1C(=O)Cc1cn2ccsc2n1 (stereo not given) | 21.1
